Shown are actives, neighbours in structure and some others; about 27% of the full set was active somewhere.
CYP2C9 inhib: inhibitors of human CYP2C9 | CYP2C9 Supersomes, luciferin-H conversion, luminescence | inhibition, % at 5 µM | actives 20% (n = 96,000) | AID 777;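 active = blocking of liver enzyme CYP2C9 beyond about 50% at 5 µM, limit read from the data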
Target sequence (P11712 whole entry, looked up): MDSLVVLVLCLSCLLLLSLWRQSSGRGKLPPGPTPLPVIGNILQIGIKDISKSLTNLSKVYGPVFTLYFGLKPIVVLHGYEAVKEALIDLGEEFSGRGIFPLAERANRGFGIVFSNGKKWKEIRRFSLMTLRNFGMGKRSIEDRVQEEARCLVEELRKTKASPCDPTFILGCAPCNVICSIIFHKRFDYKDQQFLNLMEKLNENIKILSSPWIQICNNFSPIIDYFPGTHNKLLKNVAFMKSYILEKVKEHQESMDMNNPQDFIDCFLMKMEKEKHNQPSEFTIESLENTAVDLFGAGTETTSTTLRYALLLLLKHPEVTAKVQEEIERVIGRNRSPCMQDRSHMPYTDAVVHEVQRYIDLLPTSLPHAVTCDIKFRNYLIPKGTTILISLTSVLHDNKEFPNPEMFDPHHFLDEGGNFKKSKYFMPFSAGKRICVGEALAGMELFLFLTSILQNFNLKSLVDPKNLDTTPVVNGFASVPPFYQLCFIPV
CYP2C19 inhib: inhibitors of human CYP2C19; inhibition, % at 5 µM; CYP2C19 Supersomes, luciferin-H EGE luminescence, 30 min; AID 778; P33261; actives 21% (n = 96,000);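 active = CYP2C19 inhibition above a set limit at 5 µM in the primary screen, cut at about 50% in these data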;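 also: plate controls were negative control wells for no effect and 2.5 mM tranylcypromine positive control for full effect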
Cav32 inh: human Cav3.2 channel inhibition, primary screen | Cav3.2-expressing cells, Fluo-4 calcium fluorescence FDSS; active compounds read low | B-score at 10 µM | actives 4% (n = 100,000);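 active = single-dose well whose peak fluorescence ratio is a statistical outlier from its plate by either plate-standardised score or position-corrected B-score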
CYP2C19 activ: cytochrome P450 2C19 (human) activation; recombinant CYP2C19, luciferin-H EGE luminescence; active compounds read high; 0 = fully inhibited enzyme, 1 = untreated enzyme; activation factor at 5 µM; 96,000 tested, under 10 active;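 active = activation factor of at least 2 at 5 µM in the primary screen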;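 also: 0 = wells with 2.5 mM tranylcypromine and 1 = vehicle-only wells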
CYP2C9 activ: CYP2C9 (human) activation; P11712; recombinant CYP2C9, luciferin-H conversion, luminescence; active compounds read high; factor 1 = untreated enzyme, 0 = blocked; activation factor at 5 µM; actives 1.4% (n = 96,000);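 active = activation factor of 2 or more for CYP2C9 at a 5 µM dose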;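 also: 0 = sulfaphenazole-blocked wells and 1 = vehicle-only wells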
Active calls of the source: *; nt = no result shown.

SMILES	CYP2C9 inhib	CYP2C19 inhib	Cav32 inh	CYP2C19 activ	CYP2C9 activ
O=C(CN1/C(=C(/O)c2ccccc2)C(=O)c2ccccc2S1(=O)=O)c1ccccc1	48	11	-6.9*	0.9	0.5
CCOC(=O)N1CCC(NC(=O)c2cc(S(=O)(=O)N(CC)CC)ccc2F)CC1	43	15	0.89	0.8	0.6
CC(=O)N1CCCc2cc(S(=O)(=O)N3CCc4ccccc4C3)ccc21	-4	74*	0.59	0.3	1
CC(=O)COc1ncn(-c2ccccc2)n1	4	-8	-4.4*	1.1	1
O=C(Cc1ccccc1)NCCCc1ccccc1	36	68*	0.029	0.3	0.6
COCCOC(=O)C1=C(C)NC(=O)NC1C1CC=CCC1 (centres undefined)	30	96*	-0.48	0	0.7
NC(=O)C(c1ccc(Sc2ccccc2)nn1)c1ccc(Cl)cc1Cl (centres undefined)	23	32	-3.2	0.7	0.8
Cn1c(OCc2ccc3c(c2)OCO3)nc2c1c(=O)n(Cc1cccc(Cl)c1)c(=O)n2C	nt	nt	-0.78	nt	nt
N#CCCn1c(SCC(=O)NCC2CCCO2)nc2ccccc21 (centres undefined)	-31	9	0.1	0.9	1.3
CN1CCN(CC#CCn2c3ccccc3c3ccccc32)CC1	-38	59*	0.17	0.4	1.4
COC(=O)c1ccc(Cn2nc(C)cc2C)cc1	-4	93*	-0.36	0.1	1
CC(=O)NC1C(=O)Nc2c(C)cc(C)cc21 (centres undefined)	4	0	0.21	1	1
CC1CCCCC1NC(=O)COc1ccc(-n2cnnn2)cc1 (centres undefined)	10	4	0.097	1	0.9
CCOC(=O)c1ccccc1NC1c2ccccc2C(=O)N1c1cc(C)ccn1 (centres undefined)	83*	96*	-2.1	0	0.2
Cc1ccccc1OC(C)c1nc(-c2ccccc2)no1 (centres undefined)	73*	70*	-0.054	0.3	0.3
COc1cc(C(=O)O/N=C2\CCCc3c2ccc(OC)c3[N+](=O)[O-])cc(OC)c1OC	-10	-5	nt	1	1.1
CC(OC(=O)CN(C)S(=O)(=O)c1ccc(Cl)cc1)C(=O)Nc1cccc(Cl)c1 (centres undefined)	20	37	-6.6*	0.6	0.8
Cc1ccnc(NS(=O)(=O)c2ccc(NS(=O)(=O)Cc3ccccc3)cc2)n1	5	-6	0.63	1.1	0.9
CCN(CC)S(=O)(=O)c1ccc2nc(SC)sc2c1	33	78*	0.022	0.2	0.7
CC1(C)OC(=O)C(=NNc2ccc(Cl)cc2)C(=O)O1	18	7	-0.43	0.9	0.8
CCCOC(=O)c1ccc2c(c1)C(=O)N(c1ccccc1)C2=O	15	32	-0.62	0.7	0.9
CCCOc1ccc(NCC(=O)Nc2ccc(C)cc2C)cc1	nt	nt	-0.83	nt	nt
O=c1ccccn1Cc1c(Cl)cccc1Cl	36	14	-1.1	0.9	0.6
CC(C)NS(=O)(=O)c1ccc(OCC(=O)Nc2ccccc2F)cc1	34	15	0.28	0.8	0.7
O=C(C1c2ccccc2Oc2ccccc21)N1CCN(c2ccc(Cl)cc2)CC1	85*	94*	nt	0.1	0.2
SMILES	CYP2C9 inhib	CYP2C19 inhib	Cav32 inh	CYP2C19 activ	CYP2C9 activ
CCC(=O)OCCCCCCOc1ccc(C(=O)O)cc1	-12	63*	0.097	0.4	1.1
Cc1ccc2cc(C#N)c(N3CCCN(S(=O)(=O)c4ccc(F)cc4)CC3)nc2c1	nt	nt	0.61	nt	nt
CCn1c(SCC(=O)Nc2nc(-c3ccccc3)cs2)nnc1-c1ccccc1O	95*	89*	nt	0.1	0
Cc1ccc(OC(=O)c2ccc(C)c(C)c2)cn1	28	10	-0.84	0.9	0.7
CC(=O)c1c(C)[nH]c(C(=O)CSc2nnc(-c3ccc(Cl)cc3)n2CC2CCCO2)c1C (centres undefined)	11	9	1.2	0.9	0.9
COc1ccc(CC(=O)Nc2cccc(-c3csc(C)n3)c2)cc1	60*	69*	-2.9	0.3	0.4
O=C(c1cnccn1)N1CCN(c2ccccc2)CC1	-6	53*	nt	0.5	1.1
O=c1nc(/C=C/c2cc([N+](=O)[O-])ccc2Cl)cc(C(F)(F)F)[nH]1	81*	-3	-1.6	1	0.2
O=C(Nc1cccc2cccnc12)c1ccc2c(c1)OCCO2	-102	38	-4.5*	0.6	2*
O=C(CSc1nc2nc[nH]c2c(=O)[nH]1)NC1CCCCC1	-12	-16	0.065	1.2	1.1
COC(=O)c1ccc(CC(=O)c2c(C)cc(O)cc2O)o1	60*	93*	-0.083	0.1	0.4
O=C(OCCNC(=O)c1ccc2ccccc2n1)c1ccc(F)cc1	31	16	-3.2	0.8	0.7
O=C(Nc1cccnc1)c1ccc(Oc2ccccc2)cc1	89*	36	-0.013	0.6	0.1
COc1ccc(C(=O)N/C(=C\c2cccc3ccccc23)C(=O)NCCc2c[nH]c3ccccc23)cc1OC	65*	50*	-3.3	0.5	0.3
COc1ccc(S(=O)(=O)N2CCN(Cc3ccccc3)CC2)cc1	-11	89*	-0.0054	0.1	1.1
CN(C)CCNC(=O)c1c(O)c2c([nH]c1=O)CCCC2	6	3	nt	1	0.9
COc1ccc(OC)c(S(=O)(=O)N2Cc3ccccc3CC2C(=O)O)c1 (centres undefined)	8	12	-0.072	0.9	0.9
CCC12CCCN3CCC4(C(=C(C(=O)OC)C1)Nc1ccccc14)C32 (centres undefined)	58*	63*	-0.27	0.4	0.4
COc1cccc(C(=O)N(C)c2nnc(-c3ccncc3)s2)c1	89*	100*	nt	0	0.1
Cc1ccc(C(=O)N2CCN(c3ccc(Cl)cc3)CC2)cc1	51*	54*	0.014	0.5	0.5
Cc1cc(-c2nn3c(C)nnc3s2)ccc1NC(=O)C(C)(C)C	nt	nt	1.1	nt	nt
Cc1ccc(C)c(N(CC(=O)NC2CCCCC2)C(=O)CCC(=O)Nc2ccccn2)c1	80*	66*	nt	0.3	0.2
CCC(C)(C)NC(=O)CN(Cc1cccs1)C(=O)CCC(=O)Nc1nccs1	14	25	0.5	0.8	0.9
CC1CN(c2nc3c(c(=O)[nH]c(=O)n3C)n2Cc2ccccc2F)CC(C)O1 (centres undefined)	19	1	0.46	1	0.8
Cc1ccc(-n2ncc3c(=O)n(CC(=O)NCC4CCCO4)cnc32)cc1 (centres undefined)	-4	-6	0.84	1.1	1
Cn1nnnc1SCC(=O)N1c2ccccc2Sc2ccccc21	6	45	-0.17	0.5	0.9
O=C(C1CC1)N1CCc2cc(Br)cc(S(=O)(=O)NCc3ccco3)c21	-2	15	nt	0.8	1

From PubChem
